# Tests used:
# [1] = molecular target: T1, Aspartate--tRNA(Asp/Asn) ligase (Mycobacterium tuberculosis (strain ATCC 25618 / H37Rv)) (UniProt P9WFW3); assay: Assay for Asp RNA synthetase-1 from Mycobacterium tuberculosis; assay type: functional; parameters: scale not given: direction of the effect not stated beside the values; conditions: 30 µM; also: in the data most compounds retested in dose-response had high values
# T1 sequence (whole entry): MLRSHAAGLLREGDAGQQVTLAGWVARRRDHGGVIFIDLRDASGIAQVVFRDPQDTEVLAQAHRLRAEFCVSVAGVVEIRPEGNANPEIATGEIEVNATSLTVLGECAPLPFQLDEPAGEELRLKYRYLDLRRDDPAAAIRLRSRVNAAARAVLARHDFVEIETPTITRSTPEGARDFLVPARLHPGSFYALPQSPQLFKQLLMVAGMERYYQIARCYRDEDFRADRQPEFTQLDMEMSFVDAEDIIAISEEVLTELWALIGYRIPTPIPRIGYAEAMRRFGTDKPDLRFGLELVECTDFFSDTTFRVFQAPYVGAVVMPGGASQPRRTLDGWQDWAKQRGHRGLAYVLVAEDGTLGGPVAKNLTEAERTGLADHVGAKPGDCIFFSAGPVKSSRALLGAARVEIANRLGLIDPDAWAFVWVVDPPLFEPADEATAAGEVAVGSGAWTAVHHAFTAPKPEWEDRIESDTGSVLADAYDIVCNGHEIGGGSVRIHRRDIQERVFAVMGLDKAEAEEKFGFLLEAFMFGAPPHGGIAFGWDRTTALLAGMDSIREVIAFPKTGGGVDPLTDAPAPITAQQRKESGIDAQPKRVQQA
# [2] = molecular target: Shiga toxin 2 (Escherichia coli O157:H7) (UniProt P09385+P09386); assay: E. coli 0.157:H7 Shiga Toxin SOP - stx2 screening assay; assay type: functional; parameters: scale not given: direction of the effect not stated beside the values; conditions: 30 µM
SMILES,Percent Effect [1],Percent Effect [2]
CN(CC(=O)N1CCCC1Cn1cccn1)c1cnccn1 (stereo not drawn),-1.26%,-0.699%
Cc1nn(C)c(N(C)C)c1CNCc1ccccc1CN(C)C,-4.76%,-24.6%
Cc1nn(C(C)C)c(C)c1NC(=O)c1ccncc1,-0.479%,-15.8%
CC(NC(=O)CN(C)S(C)(=O)=O)c1nnc2n1CCCCC2 (stereo not drawn),5%,-25.1%
Clc1ccc(OCCCN2CCN(c3cnccn3)CC2)cc1,1.06%,-6.97%
CCn1ccnc1CN1CCC(CNC(=O)c2ccc(C)nc2)C1 (stereo not drawn),-0.565%,-34.1%
CC(C)N(Cc1nc2c(cnn2C)c(=O)[nH]1)c1ccccc1,-2.77%,3.48%
O=C(O)C1(Cc2cc(-c3ccc(F)cc3F)no2)CCOCC1,0.819%,-13.5%
CCc1noc(CN2CCCC2c2noc(C3CC3)n2)n1 (stereo not drawn),0.459%,12.9%
Cc1ccc(C(=O)NCCCNS(C)(=O)=O)cc1-n1cccc1,-0.21%,-17.9%
CCc1noc(C(C)N2CCN(c3ccc(C#N)cn3)CC2)n1 (stereo not drawn),-2.49%,-26.5%
CC(C)Nc1nc(N2CCCC2)nc2c1CN(C(C)C)CC2,2.18%,-118%
CC(C)c1nc2n(n1)CC(NCc1nnnn1C1CC1)CC2 (stereo not drawn),1.55%,8.39%
COC(=O)c1cccn1C1CCN(CC(=O)NC2CCCCC2)CC1,-1.64%,1.4%
COCCN1C[C@@H]2CCCO[C@@H]2[C@H](NC(=O)c2cnccn2)C1,3.03%,-9.33%
CC(=O)N1N=C(c2ccccc2)OC1C(=O)NCCC1=CCCCC1 (stereo not drawn),0.28%,22.5%
COc1ccccc1C(O)CNC(=O)NCc1cccnc1OC (stereo not drawn),-0.742%,9.52%
Clc1ccccc1C1(c2ccnc(-c3ncccn3)n2)CCNCC1,8.32%,-34.1%
CC(c1cccc(S(N)(=O)=O)c1)N(C)CCOc1ccccc1 (stereo not drawn),0.185%,-29.3%

# — ChEMBL document CHEMBL3988442, “University of Dundee, Small-Polar-MMV Screening Library” (2021)
